The results in this text go back to PubChem BioAssay.

Calls of active or inactive are those of the source.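 The calls were made as follows: active = viability increase at or above a cutoff of the median across tested compounds plus 3 SD (cut at about 8.5% in these data, passing the limit was not always enough); inconclusive = some gains above the cutoff, reason not given; inactive = the rest.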

This experiment can be described thus: doxorubicin toxicity protection in MRP-1 cells – H69AR cells, CellTiter-Glo, duplicate, MRP-1 activator project, pilot screen (AID 807).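 Also: compound pretreatment 18-22 h then 72 h combined with doxorubicin; 0% = doxorubicin alone and 100% = vehicle without doxorubicin.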 Particulars: H69AR viability with doxorubicin, CellTiter-Glo luminescence; at 10 µM; stronger effect = higher value.
Consider `CCC(C)NC(=O)CCCCCn1c(=O)[nH]c2cc(OC)c(OC)cc2c1=O` (configuration not stated), for which the viability increase is -2.36% (inactive).
Then `Cc1ccc(C(C(=O)NC2CCCC2)N2CCCCC2)cc1` (configuration not stated), with -1.32% (inactive).
As for `COc1ccccc1N1CCN(C(=O)c2ccc(Br)s2)CC1`, the figure is -1.58% (inactive); as for `Cc1cc(=O)[nH]c(Cc2ccc(OC(C)C)cc2)n1`, -1.17% (inactive).
Take `Cc1ccc(-c2nnc3ccc(SC(C)C(=O)O)nn23)cc1` (configuration not stated): the viability increase was -1.29% (inactive).
As for `CSc1nnc(-c2ccco2)n1-c1ccccc1`, the figure is -0.4% (inactive); as for `COc1ccc(C2CC(c3cccc(C)c3)n3nc(N)nc3N2)cc1` (configuration not stated), -1.84% (inactive); as for `O=C(COc1ccccc1F)c1ccc(O)cc1O`, 1.2% (inactive).
Then `O=C(C1CCN(S(=O)(=O)c2cccc3cccnc23)CC1)N1CCN(C2CCCC2)CC1`, with -1.82% (inactive); and `COc1ccc(N2C(=O)C3CCCN3C2c2ccccc2OC)cc1` (configuration not stated), with -3.2% (inactive); and `O=S(=O)(Nc1ccc(-c2nc3cccnc3s2)cc1)c1cccs1`, with -1.73% (inactive).
As for `COc1cc(OC)c(C2CC(=O)N3CN(C)CSC3=C2C#N)cc1OC` (configuration not stated), the figure is -2.96% (inactive); as for `CCOCCn1c(SCc2ccc(C)cc2)nc2c1c(=O)[nH]c(=O)n2C`, -3.46% (inactive).
Regarding `CC1Oc2ccccc2C=C1C1/C(=C(/O)c2ccccc2)C(=O)C(=O)N1CCCN(C)C` (configuration not stated), the viability increase is -2.78% (inactive).
Take `c1ccc2cc3[nH]c(CN4CCCCC4)nc3cc2c1`: the viability increase was -2.94% (inactive).
Then `CCCCCOc1ccc(NC(=O)CCCC(=O)O)cc1`, with -0.75% (inactive); and `COc1cccc(NC(=O)CSc2nnc(-c3ccc(C)cc3)o2)c1`, with -0.97% (inactive).
